According to ChEMBL document CHEMBL4513216, “Probing the Open Global Health Chemical Diversity Library for Multistage-Active Starting Points for Next-Generation Antimalarials” (ACS Infect Dis, 2020):
Among all 69,000 compounds or so, about 8,600 (12%) showed an effect of 50% or more. This is one part of a sample in which strong results are shown more often than they occur.

Each molecule was assayed on Plasmodium berghei (assay: Screen against P. berghei liver stage (PbLuc), transformed with Luciferase, at 10uM). Settings: tested at 10 uM.
Type: functional, HepG2

Structure (SMILES)	INHIBITION [%]
CC(C)N(C)CC(=O)N(C)C(c1cccc(F)c1)c1ccccn1 (stereo unspecified)	-55.4
CCN(CC)c1ncccc1CNCc1ccc(-c2ccn[nH]2)s1	27.6
O=C(CCCn1nnc(-c2ccc(F)cc2)n1)N1CCOCC(CO)C1 (stereo unspecified)	52
COc1ccc(CC(=O)N2CCCC(Cn3cc(CN)nn3)C2)cc1 (stereo unspecified)	12.7
CCc1cnccc1C(=O)NC1CCN(Cc2ccccc2F)CC1	23.1
CC(C)C(C(=O)N1CCC(N(C)c2cccnn2)CC1)n1cncn1 (stereo unspecified)	36.9
Cc1ncsc1CN1CCOC(C)(C(N)=O)C1 (stereo unspecified)	15.5
Cc1nc[nH]c1CN(Cc1ccccc1)C1CC(C)(C)NC(C)(C)C1	6.785
COc1ccccc1C(C)(C)NC(=O)NC1CCC(O)CC1 (stereo unspecified)	-30.3
O=C1c2cccnc2OC(CN2CCOCC2)CN1C1CCC1 (stereo unspecified)	-10.3
Cc1ccnc(CC(C)N(C)c2cc(C3CCNCC3)nc(C)n2)c1 (stereo unspecified)	36.9
CCCOC(=O)N1CCCn2nc(C(=O)Nc3ccccc3)cc2C1	-34.4
Cc1cccc(NC(=O)[C@@H]2CCCN2Cc2cnc3ccccn23)n1	45.7
CSCC(=O)Nc1nccn1Cc1ccc(Br)cc1	50.8
O=S(=O)(c1cccs1)N1CCCn2nnc(CN3CCCCC3)c2C1	23.2
Cc1cc(CN2CC[C@H]3C[C@H](c4nccs4)O[C@@H]3C2)no1	25
COCc1nc(C(=O)N2CCCC2c2ccncc2)cs1 (stereo unspecified)	29.7
O=C(c1cnc2[nH]c(=O)[nH]c(=O)c2c1)N1CCCC1C1CCCCC1 (stereo unspecified)	-1.35
CC(C)(C)C(=O)NC(c1nccs1)C1CCN(CC2CCCCC2)CC1 (stereo unspecified)	41.5

Structure (SMILES)	INHIBITION [%]
CN(Cc1noc2c1CCCC2)C(=O)Nc1ccc2oc(=O)n(C)c2c1	36.4
CC(C)C(=O)Nc1ccc(Sc2nncn2C)c(Cl)c1	24.8
OCCNc1cc(-c2ccccc2)ncn1	47.1
Cc1cccc(C)c1NC(=O)c1cccc(CN2CCCC2C)c1 (stereo unspecified)	41.5
CCO[C@@H]1CCN(C(=O)c2ccnnc2)[C@@H]1Cc1cnn(C)c1	69.5
CCOCC1CN(Cc2ccncc2)Cc2nn(C)cc21 (stereo unspecified)	29.9
Cc1cccnc1C(Nc1nccc(C2CCCC2)n1)C1CC1 (stereo unspecified)	0.164
Cc1n[nH]c(C)c1-c1cc(-c2ccc[nH]2)nc(N)c1C#N	7.22
O=S(=O)(C/C=C/c1ccccc1)Cc1nc(C2CC2)no1	45
O=C(CCN1C(=O)CCC1=O)Nc1ccc(Oc2ccc(Cl)cc2)nc1	51.1
NC(=O)Cn1cnc2nc3n(c2c1=O)CCC3	-17
CC(NCc1cccc(Cl)c1)c1ccc(OCC(=O)NC2CC2)cc1 (stereo unspecified)	13.3
O=C(C1CC1)N1CCN(Cc2coc(-c3ccc(Cl)cc3)n2)CC1	76.1
CS(=O)(=O)c1cccc(C(=O)NCC2Cc3ccccc3O2)c1 (stereo unspecified)	9.06
O=C1CCC(c2nc(C3CCN(C(=O)C4CC4)CC3)no2)N1 (stereo unspecified)	14
c1ccc(-c2nc3c(c(NCCCn4cncn4)n2)CCNCC3)nc1	57.3
CN1CCc2cc(C(CNS(=O)(=O)c3cccs3)N3CCCC3)ccc21 (stereo unspecified)	20.5
CSCCNC(=O)c1ccc(OC2CCN(CC(C)(C)C)CC2)c(Cl)c1	52.4
CC(NCc1ccsc1)c1ccc2c(c1)NC(=O)CO2 (stereo unspecified)	22.15

Structure (SMILES)	INHIBITION [%]
O=C(O)CCc1ccc(S(=O)(=O)Nc2cnn(CC3CC3)c2)cc1	5.51
CCCc1noc(C2CC(=O)N(C(C)(C)C)C2)n1 (stereo unspecified)	31.9
O=C(NCc1nnc2n1CCC2)N1CCc2sccc2C1	-8.11
CCCc1noc(C[S+]([O-])CC(=O)NCc2ccccc2)n1 (stereo unspecified)	23.2
COCCCC(=O)Nc1cccnc1N1CCCCC1	35.1
O=C(O)c1ccnc(-c2ccnc(NCCc3nc4c(s3)CCC4)n2)c1	30.9
CN1CSC[C@H]1C(=O)N1CCC(CCc2ccccc2)CC1	-29
COCCn1cc2c(n1)C(CNCc1ccc(F)cc1)OCC2 (stereo unspecified)	13.5
COc1ncccc1CN1CCC2[C@H]1CCN2CCN(C)C (stereo partly specified)	-20.1
CCCn1c(NC(=O)CNC(=O)OCC)nc2ccccc21	-3.74
NC1(C(=O)NCC2CCCN(Cc3cccc4nonc34)C2)CCC1 (stereo unspecified)	62.8
c1ccc(C[C@H]2CN(Cc3nccs3)CC[C@H]2OCC2CC2)cc1	50
CN(Cc1ccc2c(c1)OCO2)C(=O)c1ccc(C2CCCNC2)cc1 (stereo unspecified)	-26.5
COCc1nc(CNc2cccc(-c3nc(C)c(C)o3)c2)cs1	65.3
Cc1cnc(N2C[C@H]3CCN(CC4CC4)C[C@H]3C2)nc1	-21.7
O=C(Nc1nncs1)N1CCC(CCO)CC1	66.6
O=C(c1ccc[nH]1)N1CCC2(CCCN2Cc2cccnc2)CC1	4.02
Cn1ccnc1CN1CCN(Cc2cc(C#N)ccc2F)CC1	35.3
